The text below walks through data of PubChem BioAssay (Tox21).

Assay [1] in a line: qHTS assay to identify small molecule agonists of the sonic hedgehog signaling (Shh) pathway (AID 1259368).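 Note: NIH/3T3-derived 3T3Gli1-Luc cells carrying a stable Gli1-driven firefly luciferase reporter; series mostly up to about 92 µM; nearly all actives have a fitted effect of over 15% in size.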 The method in brief:
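NIH/3T3-derived 3T3Gli1-Luc cells with stably integrated Gli1-driven firefly luciferase, 2,000 cells/well, compounds added after 4 hr. Incubated 24 hr at 37C, 5% CO2; luminescence read after 30 min with luciferase reagent at room temperature.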

Assay [2] can be described thus: qHTS assay to identify small molecule agonists of the androgen receptor (AR) signaling pathway in the presence of an antagonist - cell viability counter screen (AID 1259379; active = well fitted curve in the direction sought with a large enough effect in the repeat runs; an effect the other way counts as inactive or inconclusive;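 note: MDA-kb2 human breast cancer cells carrying an MMTV luciferase reporter; series mostly up to about 92 µM; nearly all actives have a fitted effect of over 25% in size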). The procedure, abridged:
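MDA-kb2 cells (MMTV-luciferase, AR/GR), 3,000/well, 5 h attachment, then 3.0 µM nilutamide (final) and compounds at 15 concentrations. Viability by CellTiter-Fluor fluorescence after 16 h at 37 °C, 0% CO2, in the reporter wells.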
Background: In qHTS, concentration-response curves come from the screen itself.

Assay [3] in a line: qHTS assay to identify small molecule agonists of the estrogen receptor beta (ER-beta) signaling pathway - cell viability counter screen (AID 1259380; active = well fitted curve in the direction sought with a large enough effect in the repeat runs; an effect the other way counts as inactive or inconclusive; note: nearly all actives have a fitted effect of over 30% in size; note: potency is the fitted concentration of half-maximal effect). The method in brief: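 ER-beta-UAS-bla HEK293T cells in medium with 2% charcoal-stripped FBS, pre-incubated 6 hr, then treated 16 hr at 37C. Cytotoxicity read in the same wells by CellTiter-Glo luminescence after 30 min at room temperature.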

Assay [4] addresses Estrogen receptor (Homo sapiens) (UniProt P03372). In words: qHTS assay to identify small molecule agonists of the estrogen receptor alpha (ER-alpha) signaling pathway in the presence of an antagonist (AID 1259383). Note: top concentration of the series differs between compounds; nearly all actives have a fitted effect of over 15% in size. The procedure, abridged: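 VM7Luc4E2 cells express endogenous full-length ER-alpha with an ERE-luciferase reporter and were hormone-deprived for 5 days. Compounds at 15 concentrations were added with 10.0nM ICI-182,780 for 22hr at 37C. Luminescence was read with ONE-Glo.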

A short description of assay [5]: qHTS assay to identify small molecule agonists or antagonists of the thyroid stimulating hormone receptor (TSHR) signaling pathway - wild type cell line counter screen (AID 1259384). The method in brief: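 Counter screen in untransfected Hek293: compounds (15-point titration, triplicate) plus phosphodiesterase inhibitor Ro20-1724 added after 18 h plating; 30 min RT. Intracellular cAMP via competitive d2/cryptate immunoassay, 1 h incubation.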

The nature of assay [6]: qHTS assay to identify small molecule agonists of the estrogen receptor alpha (ER-alpha) signaling pathway in the presence of an antagonist - cell viability counter screen (AID 1259386; active = well fitted curve in the direction sought with a large enough effect in the repeat runs; an effect the other way counts as inactive or inconclusive;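 note: series mostly up to about 92 µM; cells exposed to compounds for 22 h at 37 °C before the viability read; nearly all actives have a fitted effect of over 30% in size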). The procedure, abridged: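 Cell viability in VM7Luc4E2 cells (endogenous full-length ER-alpha) measured by CellTiter-Fluor fluorescence in the same wells as the luciferase screen. Cells pre-cultured 5 days in charcoal-stripped serum, then treated 22 h with compounds at 15 concentrations plus 10.0nM ICI-182,780.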

The target in assay [7] is Progesterone receptor (Homo sapiens) (UniProt P06401). In words: qHTS assay to identify small molecule agonists of the progesterone receptor (PR) signaling pathway (AID 1346784). Note: nearly all actives have a fitted effect of over 30% in size. The method in brief:
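PR-UAS-bla HEK 293T cells carrying a UAS-driven beta-lactamase reporter were seeded in medium with 2% charcoal-stripped FBS, preincubated 6 hr at 37C, then exposed to compounds in DMSO for 16 hr; agonism was read by LiveBLAzer B/G FRET fluorescence.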

A short description of assay [8]: qHTS assay to identify small molecule antagonists of the progesterone receptor (PR) signaling pathway - cell viability counter screen (AID 1346798; active = well fitted curve in the direction sought with a large enough effect in the repeat runs; an effect the other way counts as inactive or inconclusive; note: series mostly up to about 92 µM; nearly all actives have a fitted effect of over 50% in size). The procedure, abridged: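 PR-UAS-bla HEK293T cells in medium with 2% charcoal-stripped FBS were treated with compounds plus R5020 for 16 hr at 37C. Cell viability was then read by CellTiter-Glo luminescence after 30 min at room temperature in the same wells.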

A short description of assay [9]: qHTS assay to identify small molecule agonists of the progesterone receptor (PR) signaling pathway - cell viability counter screen (AID 1346799). Note: nearly all actives have a fitted effect of over 45% in size. Note: potency is the fitted concentration of half-maximal effect. The procedure, abridged: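 PR-UAS-bla HEK293T cells, 3,000 per well in medium with 2% charcoal-stripped FBS, were preincubated 6 hr at 37C, then exposed to compounds for 16 hr; viability was read as CellTiter-Glo luminescence after 30 min at room temperature.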

Assay [10] can be described thus: qHTS assay to identify small molecule antagonists of the TGF-beta/Smad signaling pathway - cell viability counter screen (AID 1346824; active = well fitted curve in the direction sought with a large enough effect in the repeat runs; an effect the other way counts as inactive or inconclusive; note: nearly all actives have a fitted effect of over 50% in size). The method in brief:
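Cytotoxicity counter-screen run in the same wells as the beta-lactamase Smad reporter read: CellTiter-Glo luminescence after 30 min at room temperature. HEK 293T SBE-bla cells had 5 hr compound exposure at 37 C with TGF-beta1 (0.25 ng/mL stock).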

The nature of assay [11]: qHTS assay to identify small molecule agonists of the TGF-beta/Smad signaling pathway - cell viability counter screen (AID 1346829; active = well fitted curve in the direction sought with a large enough effect in the repeat runs; an effect the other way counts as inactive or inconclusive; note: top concentration of the series differs between compounds; nearly all actives have a fitted effect of over 45% in size). The method in brief: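 CellTiter-Glo luminescence readout; SBE-bla HEK 293T cells, overnight plating, compound 5 hr at 37 C/5% CO2, then bla substrate 2 hr RT, then CellTiter-Glo 30 min RT.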
Assay [12] is described as follows: qHTS assay to identify small molecule agonists of the TGF-beta/Smad signaling pathway (AID 1346859; active = well fitted activation curve with a large enough effect in the signal ratio in the repeat runs, not every such curve was filed as active; the % refers to the signal ratio; note: series mostly up to about 77 µM). The procedure, abridged:
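HEK 293T cells stably carrying a beta-lactamase reporter driven by the Smad binding element were seeded overnight, exposed to DMSO-dissolved compounds for 5 hr at 37 C, 5% CO2, then loaded with FRET substrate for 2 hr at room temperature.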

The target in assay [13] is Thyrotropin-releasing hormone receptor (Homo sapiens) (UniProt P34981). In words: qHTS assay to identify small molecule antagonists of the thyrotropin-releasing hormone receptor (TRHR) signaling pathway (AID 1346877; active = well fitted inhibition curve with a large enough effect in the repeat runs, not every such curve was filed as active; note: series mostly up to about 51 µM). The method in brief:
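TRHR-expressing HEK293 cells loaded with calcium dye for 2 h at 37 C; compounds pre-incubated 5 min at room temperature before TRH challenge at 1 nM final. Intracellular calcium fluorescence read kinetically for 3 min; 15 concentrations in triplicate.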

Assay [14] deals with Androgen receptor (Homo sapiens) (UniProt P10275). In words: qHTS assay to identify small molecule agonists of the androgen receptor (AR) signaling pathway in the presence of an antagonist (AID 1259381). Note: nearly all actives have a fitted effect of over 15% in size. The procedure, abridged: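 MDA-kb2 cells carrying MMTV-luciferase (AR/GR responsive), 3,000 cells/well, co-treated with 3.0 uM nilutamide final. Compounds at 15 concentrations, 16 hr at 37C without CO2. Luciferase luminescence read after 30 min with ONE-Glo.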

In assay [15] the target is Thyrotropin receptor (Homo sapiens) (UniProt P16473). Put plainly: qHTS assay to identify small molecule antagonists of the thyroid stimulating hormone receptor (TSHR) signaling pathway (AID 1259385). Note: nearly all actives have a fitted effect of over 20% in size. The method in brief: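 Antagonist mode: compound-treated TSHR-expressing HEK293 cells were stimulated with 1.5 ng/mL TSH (final) in presence of Ro20-1724 for 30 min at RT. HTRF cAMP detection after 1 h; each compound tested at 15 concentrations, triplicate.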

Assay [16] deals with Progesterone receptor (Homo sapiens) (UniProt P06401). Put plainly: qHTS assay to identify small molecule antagonists of the progesterone receptor (PR) signaling pathway (AID 1346795; active = well fitted inhibition curve with a large enough effect in the signal ratio in the repeat runs, not every such curve was filed as active; the % refers to the signal ratio). The method in brief:
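PR-UAS-bla HEK293T cells carrying a UAS-driven beta-lactamase reporter were plated in medium with 2% charcoal-stripped FBS and rested 6 hr at 37C. Compounds were added with 1 nM R5020 (final) for 16 hr, then FRET substrate loaded 2 hr at room temperature.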

Assay [17] is described as follows: qHTS assay to identify small molecule antagonists of the estrogen receptor beta (ER-beta) signaling pathway - cell viability counter screen (AID 1259382; active = well fitted curve in the direction sought with a large enough effect in the repeat runs; an effect the other way counts as inactive or inconclusive;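 note: HEK293T cells carrying ER-beta-UAS-bla reporter stimulated with estradiol; series mostly up to about 92 µM; nearly all actives have a fitted effect of over 55% in size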). The procedure, abridged:
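ER-beta-UAS-bla HEK293T cells in 2% charcoal-stripped FBS medium, treated with compound plus 1 nM 17-beta-estradiol for 16 h at 37C. Viability read by CellTiter-Glo luminescence after 30 min at room temperature in the same wells.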

Values without a mark were called inactive. Records with an inconclusive call do not appear. Activity calls are given as the source filed them. Unless noted, calls come from the whole dose curve.

Androgen receptor (Homo sapiens), sequence (P10275 whole entry, looked up): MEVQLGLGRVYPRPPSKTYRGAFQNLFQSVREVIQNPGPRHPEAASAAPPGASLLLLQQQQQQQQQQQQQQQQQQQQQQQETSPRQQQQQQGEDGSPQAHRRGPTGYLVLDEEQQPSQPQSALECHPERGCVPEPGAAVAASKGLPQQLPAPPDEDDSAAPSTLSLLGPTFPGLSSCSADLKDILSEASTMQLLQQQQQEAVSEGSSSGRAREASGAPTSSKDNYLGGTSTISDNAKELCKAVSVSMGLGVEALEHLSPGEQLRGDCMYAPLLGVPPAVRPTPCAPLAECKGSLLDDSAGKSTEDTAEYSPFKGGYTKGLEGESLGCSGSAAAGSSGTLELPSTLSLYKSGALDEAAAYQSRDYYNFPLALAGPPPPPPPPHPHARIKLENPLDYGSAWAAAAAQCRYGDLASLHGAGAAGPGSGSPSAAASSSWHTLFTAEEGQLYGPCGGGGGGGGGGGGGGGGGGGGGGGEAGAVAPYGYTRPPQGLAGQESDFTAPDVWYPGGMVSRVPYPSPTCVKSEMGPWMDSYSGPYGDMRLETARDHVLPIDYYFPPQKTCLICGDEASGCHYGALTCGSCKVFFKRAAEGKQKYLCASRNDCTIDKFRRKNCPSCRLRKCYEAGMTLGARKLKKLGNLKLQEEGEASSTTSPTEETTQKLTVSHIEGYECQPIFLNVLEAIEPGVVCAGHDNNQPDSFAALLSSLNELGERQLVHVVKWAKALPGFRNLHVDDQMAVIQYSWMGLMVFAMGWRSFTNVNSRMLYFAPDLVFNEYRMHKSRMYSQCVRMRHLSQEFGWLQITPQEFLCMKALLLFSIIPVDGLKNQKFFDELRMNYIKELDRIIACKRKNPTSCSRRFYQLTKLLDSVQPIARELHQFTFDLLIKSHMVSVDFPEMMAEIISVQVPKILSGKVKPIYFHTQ
Thyrotropin receptor (Homo sapiens), sequence (P16473 whole entry, looked up): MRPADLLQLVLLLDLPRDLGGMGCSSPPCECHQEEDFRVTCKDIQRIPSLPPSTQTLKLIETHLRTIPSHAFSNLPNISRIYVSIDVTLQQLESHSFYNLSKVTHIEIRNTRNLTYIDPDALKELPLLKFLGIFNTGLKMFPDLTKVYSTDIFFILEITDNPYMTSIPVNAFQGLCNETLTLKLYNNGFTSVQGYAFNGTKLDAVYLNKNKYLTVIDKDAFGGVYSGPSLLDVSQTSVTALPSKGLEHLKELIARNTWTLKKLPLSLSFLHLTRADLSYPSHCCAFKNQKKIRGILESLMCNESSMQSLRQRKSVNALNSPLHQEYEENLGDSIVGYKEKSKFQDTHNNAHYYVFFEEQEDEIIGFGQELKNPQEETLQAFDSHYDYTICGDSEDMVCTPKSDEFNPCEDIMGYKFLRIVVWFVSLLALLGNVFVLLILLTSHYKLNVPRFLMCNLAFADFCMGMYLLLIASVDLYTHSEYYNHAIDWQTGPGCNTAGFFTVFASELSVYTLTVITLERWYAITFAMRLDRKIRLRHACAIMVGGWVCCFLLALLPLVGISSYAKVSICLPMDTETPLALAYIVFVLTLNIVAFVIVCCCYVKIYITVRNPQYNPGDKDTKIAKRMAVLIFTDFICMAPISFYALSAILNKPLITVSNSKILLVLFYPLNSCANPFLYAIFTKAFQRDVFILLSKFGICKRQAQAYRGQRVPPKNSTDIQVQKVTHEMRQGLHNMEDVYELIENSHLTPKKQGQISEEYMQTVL
Estrogen receptor (Homo sapiens), sequence (P03372 whole entry, looked up): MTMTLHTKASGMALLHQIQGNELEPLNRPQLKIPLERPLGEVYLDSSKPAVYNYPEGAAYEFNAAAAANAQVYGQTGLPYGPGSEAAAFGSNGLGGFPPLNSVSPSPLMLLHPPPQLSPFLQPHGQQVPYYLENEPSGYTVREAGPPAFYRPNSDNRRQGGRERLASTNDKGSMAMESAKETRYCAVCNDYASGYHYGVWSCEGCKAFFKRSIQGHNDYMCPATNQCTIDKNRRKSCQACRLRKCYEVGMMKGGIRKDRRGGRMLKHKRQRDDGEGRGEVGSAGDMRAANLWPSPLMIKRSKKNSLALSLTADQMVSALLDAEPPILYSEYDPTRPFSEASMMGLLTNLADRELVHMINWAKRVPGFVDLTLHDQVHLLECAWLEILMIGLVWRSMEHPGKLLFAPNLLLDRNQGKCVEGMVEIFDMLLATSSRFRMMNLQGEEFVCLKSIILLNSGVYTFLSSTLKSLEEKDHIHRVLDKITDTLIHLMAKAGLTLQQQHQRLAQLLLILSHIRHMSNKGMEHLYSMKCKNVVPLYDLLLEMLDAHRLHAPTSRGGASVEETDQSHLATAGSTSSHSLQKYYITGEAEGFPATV
Thyrotropin-releasing hormone receptor (Homo sapiens), sequence (P34981 whole entry, looked up): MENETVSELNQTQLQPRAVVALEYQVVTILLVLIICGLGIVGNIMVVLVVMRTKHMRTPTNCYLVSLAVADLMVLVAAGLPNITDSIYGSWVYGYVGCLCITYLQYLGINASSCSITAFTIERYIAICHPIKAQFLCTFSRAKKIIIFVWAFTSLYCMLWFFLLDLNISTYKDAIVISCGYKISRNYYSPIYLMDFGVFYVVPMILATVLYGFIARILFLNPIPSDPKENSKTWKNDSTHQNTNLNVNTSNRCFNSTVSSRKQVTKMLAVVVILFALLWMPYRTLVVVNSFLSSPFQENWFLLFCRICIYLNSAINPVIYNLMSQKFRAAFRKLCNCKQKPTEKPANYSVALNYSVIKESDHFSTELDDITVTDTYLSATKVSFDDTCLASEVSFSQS
Progesterone receptor (Homo sapiens), sequence (P06401 whole entry, looked up): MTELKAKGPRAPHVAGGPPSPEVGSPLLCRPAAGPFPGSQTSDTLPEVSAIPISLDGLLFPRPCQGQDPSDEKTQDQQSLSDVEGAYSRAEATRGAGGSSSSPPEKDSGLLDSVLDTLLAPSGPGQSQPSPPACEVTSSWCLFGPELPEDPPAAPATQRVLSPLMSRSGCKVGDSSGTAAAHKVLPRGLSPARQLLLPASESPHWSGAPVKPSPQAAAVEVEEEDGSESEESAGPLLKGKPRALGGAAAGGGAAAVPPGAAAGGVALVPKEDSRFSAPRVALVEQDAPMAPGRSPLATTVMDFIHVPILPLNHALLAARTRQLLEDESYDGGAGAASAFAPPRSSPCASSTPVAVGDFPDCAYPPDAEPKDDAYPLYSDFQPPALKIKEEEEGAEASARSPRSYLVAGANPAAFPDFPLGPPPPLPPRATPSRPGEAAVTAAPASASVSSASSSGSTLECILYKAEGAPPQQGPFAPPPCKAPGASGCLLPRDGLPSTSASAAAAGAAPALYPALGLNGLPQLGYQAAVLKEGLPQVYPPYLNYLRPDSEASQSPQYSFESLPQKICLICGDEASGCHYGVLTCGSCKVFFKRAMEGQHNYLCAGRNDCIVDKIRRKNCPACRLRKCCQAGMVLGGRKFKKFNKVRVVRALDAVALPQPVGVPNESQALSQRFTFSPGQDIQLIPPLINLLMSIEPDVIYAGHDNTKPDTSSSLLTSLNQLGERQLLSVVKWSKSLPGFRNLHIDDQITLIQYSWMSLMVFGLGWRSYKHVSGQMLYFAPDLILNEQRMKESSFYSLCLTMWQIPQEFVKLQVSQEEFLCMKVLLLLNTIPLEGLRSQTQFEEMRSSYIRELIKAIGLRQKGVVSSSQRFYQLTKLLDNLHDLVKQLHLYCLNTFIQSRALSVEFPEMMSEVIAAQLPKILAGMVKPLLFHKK

Turning to `CN(C)CCOC1=Cc2ccccc2Sc2ccc(Cl)cc21`, the Potency result in assay [1], in [2], in [4], in assay [6], in assay [7] and in assay [8] was “inactive” throughout. Also, the Potency entry in [9] was “inactive”. Besides, in assay [3], the Potency is 26.6 µM (active). Besides, the outcome in assay [5], in assay [10], in [11], in assay [12] and in assay [13] was inactive.

On to `CC1(C)C2=CCCC(C)(C)[C@]23CC[C@H]1C3`, for which the Potency entry in assay [1], in assay [2], in assay [14], in assay [15], in assay [6] and in assay [16] was “inactive” in each case. Further, the result in [5], in assay [11], in assay [12] and in assay [13] was inactive.

Consider `C/C=C/C=C/CCCCCCCO`, for which the Potency entry in assay [1], in [2], in assay [17], in assay [4], in assay [15] and in [7] was “inactive” throughout. Also, the call in assay [5], in assay [10], in [11], in [12] and in [13] was inactive.

For the compound `ON(Cc1ccccc1)Cc1ccccc1`, the Potency result in [1], in assay [2], in assay [14], in assay [17], in assay [4] and in assay [15] was “inactive” each time. Also, the Potency entry in [6], in assay [7], in [16], in assay [8] and in assay [9] was “inactive” throughout. The call in assay [5], in assay [10], in [11], in assay [12] and in assay [13] was inactive.

Consider `c1ccc(COCc2ccccc2)cc1`, for which the Potency entry in assay [1], in [2], in [3], in assay [17], in assay [4] and in assay [15] was “inactive” in each case. In addition, the Potency result in [6], in [7], in assay [16], in assay [8] and in [9] was “inactive” throughout. Moreover, the call in [5], in assay [11], in assay [12] and in assay [13] was inactive.

In the case of `Cc1occc1C(=O)Nc1ccc(C(=O)N2CCC(F)(F)/C(=C\C(=O)N3CCC(N4CCCCC4)CC3)c3ccccc32)cc1`, the Potency result in [1], in [2], in [14], in [17], in assay [4] and in assay [15] was “inactive” throughout. Further, the Potency result in [6], in assay [7] and in [16] was “inactive” throughout. Besides, the compound was classed as inactive in assay [5], in assay [10], in [11], in assay [12] and in assay [13].

With `CNC(=S)NC`, the Potency entry in assay [1], in [2], in assay [14], in [4], in assay [15] and in assay [6] was “inactive” throughout. Further, the Potency entry in assay [7] was “inactive”. Also, the Potency was 13.7 µM (active) in assay [3] and 7.7 µM (active) in [9]. Also, the outcome in [5], in assay [10], in [11], in [12] and in [13] was inactive.

For `CC1C2CC(CC2C2CCCC(O)C2)C1(C)C` (configuration not stated), the Potency result in assay [1], in assay [2], in assay [15], in assay [6] and in assay [9] was “inactive” in each case. In addition, the compound was classed as inactive in assay [5], in assay [10], in assay [11], in assay [12] and in [13].

Consider `Nc1c(I)cc(I)c(C(=O)N(CCC(=O)O)c2ccccc2)c1I`, for which the Potency entry in [1], in [2], in assay [3], in [14], in [17] and in [6] was “inactive” each time. Further, the Potency entry in assay [7], in assay [16], in [8] and in assay [9] was “inactive” in each case. Besides, the call in assay [10], in assay [11], in assay [12] and in [13] was inactive.
